Among the test systems are SK-MEL-2 melanoma; EKVX NSCLC; SN12C renal; UO-31 renal; TK-10 renal; ACHN renal; CAKI-1 renal; A498 renal; CCRF-CEM leukemia; MOLT-4 leukemia; SR leukemia; RPMI-8226 leukemia; OVCAR-8 ovarian; OVCAR-5 ovarian; OVCAR-4 ovarian; SK-OV-3 ovarian; IGROV1 ovarian; HS 578T breast; NCI/ADR-RES ovarian; OVCAR-3 ovarian.
What all share (assay): NCI-60 one-dose screen, 48 h (100 = growth as untreated, 0 = no growth, -100 = all killed)
Common to all, as to settings: 10 µM unless noted

The panel holds about 83,000 compounds, 20% with a hit somewhere; the sample as a whole holds those more often.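 Step 1: grow cells in 96-well plates. Step 2: add test compound at a single concentration. Step 3: incubate 48 h. Step 4: record percent growth.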 Values without a mark were called inactive. Calls of active or inactive are those of the source. How the source made its calls: active means growth percent below 10; inactive means the rest.

As for `COc1cc(-c2ccc(N=Nc3c(O)c(C(=O)Nc4ccccc4OC)cc4ccccc34)c(OC)c2)ccc1N=Nc1c(O)c(C(=O)Nc2ccccc2OC)cc2ccccc12`, the growth is 101% in the experiment with SK-MEL-2 melanoma; 96.4% in the experiment on EKVX NSCLC; 98.6% with SN12C renal; 78.7% in the experiment with UO-31 renal; 110% with TK-10 renal; 90.7% in the experiment with ACHN renal. Further, the growth in the experiment with CAKI-1 renal was 83.8%; in the experiment with A498 renal it was 78%; with CCRF-CEM leukemia, 9.35% (active); in the experiment on MOLT-4 leukemia it was 93.8%; in the experiment on SR leukemia it was 41.8%; in the experiment with RPMI-8226 leukemia, 97.2%. For the same compound, the growth in the experiment with OVCAR-8 ovarian is 99.3%; in the experiment with OVCAR-5 ovarian, 99.6%; with OVCAR-4 ovarian it was 98.9%; in the experiment with SK-OV-3 ovarian, 103%; with IGROV1 ovarian it was 88.3%; in the experiment with HS 578T breast, 84.8%. The growth in the experiment on NCI/ADR-RES ovarian is 96.4%.

Consider `CCOC(=O)c1ccc(-c2ccc3cc(OC)ccc3c2)nc1C`, for which the growth in the experiment on SK-MEL-2 melanoma is 102%; in the experiment on EKVX NSCLC it was 99.4%; with SN12C renal, 101%; with UO-31 renal it was 93.9%; in the experiment with TK-10 renal it was 84.3%; in the experiment on ACHN renal, 96.8%. Further, the growth is 114% in the experiment with CAKI-1 renal; 99.8% in the experiment on A498 renal; 95.3% in the experiment on CCRF-CEM leukemia; 78% with MOLT-4 leukemia; 78.3% in the experiment on SR leukemia; 105% in the experiment with RPMI-8226 leukemia. Moreover, the growth was 107% in the experiment on OVCAR-8 ovarian; 95.4% in the experiment with OVCAR-5 ovarian; 112% in the experiment on OVCAR-4 ovarian; 98.6% with SK-OV-3 ovarian; 106% in the experiment on OVCAR-3 ovarian; 120% in the experiment on HS 578T breast. Moreover, the growth in the experiment with NCI/ADR-RES ovarian is 108%.

With `Cc1cc(Cc2cc(C)cc(C(C)(C)C)c2O)c(O)c(C(C)(C)C)c1`, the growth in the experiment on SK-MEL-2 melanoma is 68.8%; in the experiment with EKVX NSCLC, 26.5%; in the experiment on SN12C renal, 28.1%; in the experiment on UO-31 renal, 43%; with TK-10 renal, 52.8%; with ACHN renal it was 34.3%. In addition, the growth was 31% in the experiment with CAKI-1 renal; 90.2% in the experiment with A498 renal; 28.5% with CCRF-CEM leukemia; 29.1% with MOLT-4 leukemia; -7.3% (active) with SR leukemia; 32.2% in the experiment with RPMI-8226 leukemia. The growth is 33.9% in the experiment on OVCAR-8 ovarian; 48.5% in the experiment on OVCAR-4 ovarian; 51.9% in the experiment on SK-OV-3 ovarian; 47.5% in the experiment with IGROV1 ovarian; 38.5% in the experiment with OVCAR-3 ovarian.

On to `O=C(CCc1nc(-c2cccc(Cl)c2)no1)Nc1ccccn1`, for which the growth in the experiment on SK-MEL-2 melanoma is 105%; in the experiment with EKVX NSCLC it was 92.6%; in the experiment with SN12C renal, 94.9%; in the experiment on UO-31 renal, 88.1%; in the experiment on TK-10 renal, 111%; in the experiment with ACHN renal, 101%. The growth with CAKI-1 renal is 89.4%; in the experiment on A498 renal it was 92.5%; with CCRF-CEM leukemia, 95%; in the experiment with MOLT-4 leukemia, 96.8%; with SR leukemia it was 89.1%; with OVCAR-8 ovarian, 106%. For the same compound, the growth in the experiment on OVCAR-5 ovarian is 100%; in the experiment with OVCAR-4 ovarian it was 107%; in the experiment on SK-OV-3 ovarian it was 104%; in the experiment on IGROV1 ovarian it was 90.4%; in the experiment with OVCAR-3 ovarian it was 108%; in the experiment with HS 578T breast it was 93.8%. In addition, the growth in the experiment on NCI/ADR-RES ovarian was 95%.

Turning to `O=C(NCOC(O)C(Cl)(Cl)Cl)NCOC(O)C(Cl)(Cl)Cl` (centres undefined), the growth in the experiment with SK-MEL-2 melanoma was 89.7%; with EKVX NSCLC, 107%; with SN12C renal, 97.8%; with UO-31 renal, 78.4%; with TK-10 renal, 100%; in the experiment on ACHN renal it was 92.8%. For the same compound, the growth is 95.9% with CAKI-1 renal; 77.1% in the experiment with A498 renal; 105% in the experiment with CCRF-CEM leukemia; 98.9% with MOLT-4 leukemia; 109% in the experiment on SR leukemia; 105% with RPMI-8226 leukemia. The growth was 89.7% with OVCAR-5 ovarian; 108% in the experiment on OVCAR-4 ovarian; 90% in the experiment with SK-OV-3 ovarian; 99.1% in the experiment on IGROV1 ovarian; 116% in the experiment on OVCAR-3 ovarian; 108% in the experiment with HS 578T breast. Moreover, in the experiment with NCI/ADR-RES ovarian, the growth was 103%.

With `COc1ccc(-n2nnc(C(=O)NCCc3c[nH]c4ccc(F)cc34)c2C)cc1`, the growth in the experiment with SK-MEL-2 melanoma is 91.6%; in the experiment on EKVX NSCLC it was 102%; in the experiment with SN12C renal, 103%; in the experiment with UO-31 renal, 83.5%; in the experiment with TK-10 renal, 96.2%; in the experiment with ACHN renal, 102%. Besides, the growth in the experiment on CAKI-1 renal is 91.7%; in the experiment with A498 renal, 100%; in the experiment with CCRF-CEM leukemia, 87.9%; with MOLT-4 leukemia it was 87.9%; with SR leukemia, 82.1%; with RPMI-8226 leukemia, 93.3%. The growth with OVCAR-5 ovarian is 101%; in the experiment on OVCAR-4 ovarian, 107%; in the experiment on SK-OV-3 ovarian it was 89.8%; with IGROV1 ovarian, 107%; in the experiment with OVCAR-3 ovarian, 103%; in the experiment on NCI/ADR-RES ovarian it was 106%.

In the case of `Nc1nc(I)c2ncn(C3OC(CO)C(O)C3O)c2n1` (centres undefined), the growth with SK-MEL-2 melanoma is 159%; in the experiment with EKVX NSCLC, 96.6%; with SN12C renal, 100%; with UO-31 renal it was 96%; in the experiment with TK-10 renal, 134%; with ACHN renal, 111%. Further, the growth is 9.47% (active) in the experiment with CAKI-1 renal; 103% in the experiment with A498 renal; 116% with CCRF-CEM leukemia; 109% in the experiment on MOLT-4 leukemia; 107% in the experiment on SR leukemia; 157% in the experiment on RPMI-8226 leukemia. The growth is 104% with OVCAR-5 ovarian; 129% with OVCAR-4 ovarian; 100% in the experiment with SK-OV-3 ovarian; 121% in the experiment with IGROV1 ovarian; 112% in the experiment with OVCAR-3 ovarian; 136% in the experiment with HS 578T breast. The growth in the experiment with NCI/ADR-RES ovarian is 105%.

Regarding `O=C(Oc1ccc([N+](=O)[O-])cc1)c1ccc(CBr)cc1`, the growth with SK-MEL-2 melanoma was 101%; in the experiment with EKVX NSCLC, 103%; in the experiment on SN12C renal, 89.9%; in the experiment with UO-31 renal, 83.3%; with TK-10 renal it was 99.3%; in the experiment on ACHN renal, 95.2%. The growth is 86.2% in the experiment on CAKI-1 renal; 86.5% with A498 renal; 68.7% in the experiment on CCRF-CEM leukemia; 82.7% in the experiment on MOLT-4 leukemia; 74.7% with SR leukemia; 81.6% in the experiment with RPMI-8226 leukemia. For the same compound, the growth in the experiment on OVCAR-8 ovarian is 96.2%; with OVCAR-5 ovarian, 103%; with OVCAR-4 ovarian, 111%; with SK-OV-3 ovarian, 147%; in the experiment with IGROV1 ovarian, 90.7%; in the experiment on OVCAR-3 ovarian it was 114%. Also, in the experiment on NCI/ADR-RES ovarian, the growth is 99.3%.

The values are drawn from PubChem BioAssay (NCI).
